Bioassay records as filed in PubChem.
Only some compounds are listed: those with a hit (about 27% of all), similar ones and a draw of the others.
CYP2C19 inhib: blockers of cytochrome P450 2C19 activity – biochemical, luminescence, ADME assay, primary screen. CYP2C19 Supersomes, luciferin-H EGE luminescence, 30 min. inhibition, % at 5 µM. 96,000 compounds, 21% hits. AID 778, 2007;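 active means CYP2C19 inhibition above a set limit at 5 µM in the primary screen, cut at about 50% in these data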;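 further: plate controls were negative control wells for no effect and 2.5 mM tranylcypromine positive control for full effect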
CYP2C19 activ: human CYP2C19 activators, primary screen, biochemical, luminescence | recombinant CYP2C19, luciferin-H EGE luminescence; active compounds read high; 0 = fully inhibited enzyme, 1 = untreated enzyme | activation factor at 5 µM | 96,000 tested, under 10 active | AID 1025, 2008;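 active means activation factor of at least 2 at 5 µM in the primary screen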;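 further: 0 = wells with 2.5 mM tranylcypromine and 1 = vehicle-only wells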
Cav32 inh: Cav3.2 calcium influx blockers – cell-based, Fluo-4 calcium fluorescence, FDSS, MLSMR library, primary screen | 100,000 compounds, 4% hits | Cav3.2-expressing cells; active compounds read low | B-score at 10 µM;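 active means single-dose well whose peak fluorescence ratio is a statistical outlier from its plate by either plate-standardised score or position-corrected B-score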
CYP2C9 activ: human CYP2C9 activators, primary screen, biochemical, luminescence | activation factor at 5 µM | recombinant CYP2C9, luciferin-H conversion; active compounds read high; factor 1 = untreated enzyme, 0 = blocked | 96,000 compounds, 1.4% hits | Cytochrome P450 2C9 (Homo sapiens), P11712;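 active means activation factor of 2 or more for CYP2C9 at a 5 µM dose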;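 further: 0 = sulfaphenazole-blocked wells and 1 = vehicle-only wells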
Target sequence (P11712 whole entry, looked up): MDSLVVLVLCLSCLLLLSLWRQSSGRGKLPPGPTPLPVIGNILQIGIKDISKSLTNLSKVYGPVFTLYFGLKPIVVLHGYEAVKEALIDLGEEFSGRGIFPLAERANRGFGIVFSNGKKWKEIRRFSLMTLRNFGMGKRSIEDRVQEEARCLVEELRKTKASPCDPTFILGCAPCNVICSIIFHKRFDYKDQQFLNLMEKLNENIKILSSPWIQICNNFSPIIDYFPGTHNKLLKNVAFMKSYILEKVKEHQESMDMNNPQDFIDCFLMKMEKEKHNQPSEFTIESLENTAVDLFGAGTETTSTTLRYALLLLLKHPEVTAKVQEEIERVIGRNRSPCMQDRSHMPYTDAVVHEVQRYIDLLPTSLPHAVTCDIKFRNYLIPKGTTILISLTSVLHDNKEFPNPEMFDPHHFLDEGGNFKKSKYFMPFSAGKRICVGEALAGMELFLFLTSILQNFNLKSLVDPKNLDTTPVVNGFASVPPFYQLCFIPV
CYP2C9 inh: blockers of cytochrome P450 2C9 activity – biochemical, luminescence, ADME assay, primary screen | P11712 | CYP2C9 Supersomes, luciferin-H conversion | inhibition, % at 5 µM | 96,000 compounds, 20% hits;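 active means blocking of liver enzyme CYP2C9 beyond about 50% at 5 µM, limit read from the data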
Numbers without * were called inactive; x = no result shown.

SMILES	CYP2C19 inhib	CYP2C19 activ	Cav32 inh	CYP2C9 activ	CYP2C9 inh
C=C1[C@@H](OC(C)=O)CC[C@]2(C)[C@@H]1C[C@@H]1C[C@H](OC(C)=O)C(C)=C([C@@H](OC(C)=O)[C@@H]2OC(C)=O)C1(C)C	x	x	0.4	x	x
Cc1ccc(NC(=O)c2nc[nH]c2C(=O)N2CCN(c3ccccc3)CC2)cc1	x	x	1	x	x
O=C(COc1ccc(/C=N/NS(=O)(=O)c2ccccc2)cc1)Nc1ccccc1	29	0.7	x	0.3	68*
O=C(c1cc(Cl)nc2ccccc12)N1CCCCC1	19	0.8	0.027	1.2	-22
CC1(c2nnc(-c3cccc(Cl)c3)o2)CC(c2ccc(C#N)cc2)=NO1 (stereo not given)	x	x	-0.57	x	x
COc1ccc(N(CC(=O)Nc2cccc(SC)c2)S(C)(=O)=O)cc1	94*	0.1	-4.8*	0.1	89*
O=C(NCc1ccco1)c1cnn2c1NC(c1ccccc1)CC2C(F)(F)F (stereo not given)	45	0.5	0.6	0.2	83*
COc1cc(/C=C(/C(=O)c2cccs2)c2nc3ccccc3[nH]2)cc(OC)c1O	51*	0.5	x	0.1	86*
CCOC(=O)CSc1nc(N)c2c3c(sc2n1)CCCC3	41	0.6	-0.29	0.4	62*
O=C(C1CCCN(S(=O)(=O)c2ccc(Br)s2)C1)N1CCCCCC1 (stereo not given)	63*	0.4	0.68	0.9	12
COc1ccc(C(C)=O)cc1CSc1nc2ccccc2o1	41	0.6	-2.1	0.4	56*
COc1nc(-c2ccccc2)ccc1-c1noc(C)n1	42	0.6	-0.18	0.9	14
Cc1ccc(C(=O)NCCCN2CCOCC2)cc1N1CCCC1=O	-8	1.1	0.51	1	-4
CCc1nccn1S(=O)(=O)c1ccc(OC)c(C)c1C	71*	0.3	-3.8*	1.1	-9
COc1cccc2cc(-c3nnc(SCC(=O)Nc4nc(C)cs4)n3C)oc12	19	0.8	-0.57	0.9	13
CC(C)(C)c1ccc(S(=O)(=O)CCc2ccccn2)cc1	68*	0.3	0.91	0.8	20
Cc1ccc(Nc2nc(-c3sc(NC(=O)c4cccc(Cl)c4)nc3C)cs2)cc1	40	0.6	0.79	0.9	8
COc1ccccc1CNC(=O)C1CCN(S(=O)(=O)c2cccc3cccnc23)CC1	64*	0.4	-3.4	2.5*	-154
COc1ccc(OC)c(S(=O)(=O)N2CCc3ccccc32)c1	77*	0.2	-1.2	1.2	-21
O=C(CC1CCCC1)OCn1nnc2ccccc2c1=O	23	0.8	0.038	0.8	17
COC(=O)C(C)Sc1ccc2nnc(-c3ccc(F)cc3)n2n1 (stereo not given)	5	0.9	1.8	0.6	35
CSc1ccc(C(=S)N2CCN(Cc3ccccc3)CC2)cc1	52*	0.5	-1.1	0.6	41
COc1ccc(Cl)cc1C(=O)Nc1ccccc1N1CCN(C(=O)C(C)C)CC1	68*	0.3	-4.2*	0.3	68*
CC(C)NC(=O)c1cnc(Sc2ncc(C(F)(F)F)cc2Cl)n1C	25	0.7	0.35	2.1*	-109
CC1(C)CC(=O)C2=C(C1)OC(N)=C(C#N)C2C#Cc1ccccc1 (stereo not given)	15	0.8	-0.41	0.3	69*
SMILES	CYP2C19 inhib	CYP2C19 activ	Cav32 inh	CYP2C9 activ	CYP2C9 inh
Cc1nc(SCC(=O)NCCc2ccccc2)c2oc3ccccc3c2n1	65*	0.4	-0.47	0.4	58*
CC(COc1cccc2ccccc12)CN1CCN(C)CC1 (stereo not given)	43	0.6	-1.8	1.3	-34
CCCCC(C)n1[nH]c(=O)cc1N (stereo not given)	-2	1	0.75	0.9	7
Cc1cc(C)cc(N2CCCn3c2nc2c3c(=O)n(CCN3CCOCC3)c(=O)n2C)c1	-12	1.1	2	1	-2
Cn1c(CNC2CCCCC2)c(C#N)c2ccccc21	55*	0.4	-0.12	0.7	30
CCCC(=NCc1ccccc1)C1=C(O)C(C(=O)OC)C(C)(C)CC1=O (stereo not given)	93*	0.1	0.0087	0.4	64*
Cc1ccc(-c2nnc(N3CCCCC3)c3ccccc23)cc1S(=O)(=O)NCC1CCCO1 (stereo not given)	10	0.9	-2.5	0.5	46
CCc1ccc(NC(=O)CSc2nc3cc(C(=O)OC)ccc3c(=O)n2Cc2ccco2)cc1	-8	1.1	-0.086	0.9	10
CCC(NC(=O)c1cccc(Cn2nc(C)c([N+](=O)[O-])c2C)c1)c1ccc(C(C)C)cc1 (stereo not given)	23	0.8	0.47	0.5	49
CCCC(=O)Nc1cccc(NC(=O)CN2CCN(c3ccccc3OC)CC2)c1	88*	0.1	0.41	0.2	77*
CCc1ccc(C(C(=O)NCc2ccc(OC)cc2)N(CCOC)C(=O)Cc2cccs2)cc1 (stereo not given)	25	0.7	-3.5	0.6	43
CCOc1cc(S(=O)(=O)NCCc2ccccc2C)c(OCC)cc1-n1cnnn1	84*	0.2	-0.42	0.1	89*
Fc1ccc(-c2ccnc3nc(N4CCOCC4)nn23)cc1	18	0.8	-0.24	1	-3
CO/N=C/NC(=O)NOCc1c(Cl)cccc1Cl	10	0.9	-0.4	1	-4
CCN(C(=O)c1cn(C)c(=O)c2cc(OC)c(OC)cc12)c1cc(OC)ccc1OC	-3	1	3.2	1	-2
COc1cccc(NC(=O)CN2CCN(c3ccccc3F)CC2)c1	62*	0.4	x	0.3	67*
COc1ccc(S(=O)(=O)N2CCOC2CNC(=O)C(=O)NCCc2c[nH]c3ccccc23)cc1C (stereo not given)	x	x	-3.5*	x	x
Cc1cccc(NC(=O)CSc2nc(-c3ccccc3)c(C#N)c(=O)[nH]2)c1C	41	0.6	x	0.1	93*
O=C(Cc1ccccc1)Nc1ccc(N2CCN(Cc3ccccc3F)CC2)cc1	22	0.8	0.4	0.7	26
O=C(NCc1nnc(SCC(=O)N2CCC(Cc3ccccc3)CC2)o1)c1ccccc1F	47	0.5	-1.8	0.3	72*
NC(=O)c1cccc(S(=O)(=O)N2CC(c3ccccc3)CC2=O)c1 (stereo not given)	56*	0.4	0.6	2.2*	-116
CCN1CCN(c2ncc(C(=O)N3CCCc4ccccc43)c3ccccc23)CC1	81*	0.2	1.1	0.7	26
Cc1cc(NC(=O)CN2CCOCC2)n(-c2nc3ccccc3s2)n1	8	0.9	-1.1	0.6	40
CCn1c(SCC(=O)N2CCN(c3ccc(F)cc3)CC2)nnc1-c1ccncc1	19	0.8	0.27	0.7	27
COc1ccccc1OCC(=O)Sc1ccc(C)cc1	31	0.7	0.26	0.8	19
Cn1c(=O)[nH]c(=O)c2c1nc(N1CCCCCC1)n2CCCSc1nc2ccccc2o1	66*	0.3	x	0.2	83*
CCCN(CCC)C(=O)Cn1c(=O)n(CCC(=O)NCCc2ccccc2)c(=O)c2ccccc21	17	0.8	1.9	0.3	72*
